In the supplement of paper PMC8007513 one finds growth yield data, which are given here for 37 compounds.

The assay deals with Trichoderma virens ATCC 9645. In words: growth yield (OD600) with compound + IPBC relative to untreated control; higher = less growth inhibition. Conditions: compound concentration: 100 uM, IPBC concentration: 200 ng/ml. An outline of the steps: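 Trichoderma virens ATCC 9645 spores from 7-day potato dextrose agar plates were suspended in potato dextrose broth at 15,000 spores ml^−1. Aliquots of 100 μl with library compounds at 100 μM final, with or without a co-applied biocide at 200 ng ml^−1, were grown in 96-well plates at 30 °C. OD600 was read at 40 h and 72 h on a BioTek EL800. Growth is expressed relative to the control without either agent, as means of duplicate screens.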

Counter-ions that a name gives are not always drawn. ± gives the standard error. Screen size: about 1,300 compounds; about 130 (10%) showed an effect of 50% or more. The entries come from a sample that favours strong results as a whole.

As to `CC1(C)O[C@@H]2C[C@H]3[C@@H]4CCC5=CC(=O)CC[C@]5(C)[C@@]4(F)[C@@H](O)C[C@]3(C)[C@]2(C(=O)CCl)O1` [Halcinonide] + CCCCNC(=O)OCC#CI [3-iodo-2-propynyl butylcarbamate (IPBC)], the growth yield worked out at 86.9 ± 1.1% (40 h) and 91.77 ± 0.1% (72 h).
The corresponding values for `COc1cnc(NS(=O)(=O)c2ccc(N)cc2)nc1` [Sulfameter] + CCCCNC(=O)OCC#CI [3-iodo-2-propynyl butylcarbamate (IPBC)] are 101 ± 7.5% and 101 ± 3.5%.
`Nc1nc2n[nH]nc2c(=O)[nH]1` [Azaguanine-8] + CCCCNC(=O)OCC#CI [3-iodo-2-propynyl butylcarbamate (IPBC)]: the growth yield is, setting by setting: (40 h) 7.47 ± 1.1%; (72 h) 12.2 ± 0.21%.
Turning to `Nc1nc2c(ncn2COCCO)c(=O)[nH]1` [Acyclovir] + CCCCNC(=O)OCC#CI [3-iodo-2-propynyl butylcarbamate (IPBC)], the growth yield was determined as 100 ± 3.5% (40 h) and 101 ± 3.5% (72 h).
For the compound `Nc1nc2c(ncn2COC(CO)CO)c(=O)[nH]1` [Ganciclovir] + CCCCNC(=O)OCC#CI [3-iodo-2-propynyl butylcarbamate (IPBC)], the growth yield turned out to be 99.9 ± 16% (40 h) and 98.1 ± 10% (72 h).
For `CC(C)(C(=O)c1cccnc1)c1cccnc1` [Metyrapone] + CCCCNC(=O)OCC#CI [3-iodo-2-propynyl butylcarbamate (IPBC)], the growth yield is 87.5 ± 1.4% (40 h) and 87.68 ± 0.84% (72 h).
As to `CC(=O)OCC(=O)[C@H]1CC[C@H]2[C@@H]3CC[C@H]4C[C@H](O)CC[C@]4(C)[C@H]3C(=O)C[C@]12C` [Alfadolone acetate] + CCCCNC(=O)OCC#CI [3-iodo-2-propynyl butylcarbamate (IPBC)], the growth yield worked out at 90.1 ± 8.4% (40 h) and 95.4 ± 2.9% (72 h).
Consider `C#C[C@]1(OC(C)=O)CC[C@H]2[C@@H]3CCC4=C[C@@H](OC(C)=O)CC[C@@H]4[C@H]3CC[C@@]21C` [Ethynodiol diacetate] + CCCCNC(=O)OCC#CI [3-iodo-2-propynyl butylcarbamate (IPBC)], for which the growth yield came to 80.21 ± 0.16% (40 h) and 92 ± 1.8% (72 h).
The matching figures for `Cc1cc2c(cc1S(N)(=O)=O)S(=O)(=O)CCC2` [Meticrane] + CCCCNC(=O)OCC#CI [3-iodo-2-propynyl butylcarbamate (IPBC)]: 91.8 ± 6.7% and 91.7 ± 3.8%.
With `COc1ccc2c(c1)c(CC(=O)OCC(=O)O)c(C)n2C(=O)c1ccc(Cl)cc1` [Acemetacin] + CCCCNC(=O)OCC#CI [3-iodo-2-propynyl butylcarbamate (IPBC)], the growth yield runs as follows: (40 h) 74.18 ± 0.16%; (72 h) 84.11 ± 0.21%.
For `CCCCCCC[N+](CC)(CC)CCCCc1ccc(Cl)cc1` [Clofilium tosylate] + CCCCNC(=O)OCC#CI [3-iodo-2-propynyl butylcarbamate (IPBC)], the growth yield (40 h) was determined as 13.5 ± 5.9% and the growth yield (72 h) was determined as 74.46 ± 0.42%.
Take `N[C@@H]1C[C@H]1c1ccccc1` [Tranylcypromine hydrochloride] + CCCCNC(=O)OCC#CI [3-iodo-2-propynyl butylcarbamate (IPBC)]: the growth yield runs as follows: (40 h) 99.6 ± 1.8%; (72 h) 104 ± 3.7%.
With `N=C(N)N1CCc2ccccc2C1` [Debrisoquin sulfate] + CCCCNC(=O)OCC#CI [3-iodo-2-propynyl butylcarbamate (IPBC)], the growth yield runs as follows: (40 h) 92.3 ± 15%; (72 h) 96.9 ± 8%.
With `COc1ccc2cc([C@H](C)C(=O)O)ccc2c1` [(S)-Naproxen] + CCCCNC(=O)OCC#CI [3-iodo-2-propynyl butylcarbamate (IPBC)], the growth yield was found to be 61.3 ± 1.9% (40 h) and 78.6 ± 1.1% (72 h).
With `COc1ccc2cc([C@@H](C)C(=O)O)ccc2c1` [(R) -Naproxen sodium salt] + CCCCNC(=O)OCC#CI [3-iodo-2-propynyl butylcarbamate (IPBC)], the growth yield is 67.7 ± 2.2% (40 h) and 81.5 ± 3.5% (72 h).
Regarding `COc1ccc2cc(CCC(C)=O)ccc2c1` [Nabumetone] + CCCCNC(=O)OCC#CI [3-iodo-2-propynyl butylcarbamate (IPBC)], the growth yield by setting is: (40 h) 39.7 ± 1.6%; (72 h) 67.1 ± 1.5%.
The matching figures for `c1ccc2c(c1)Nc1ccccc1S2` [Phenothiazine] + CCCCNC(=O)OCC#CI [3-iodo-2-propynyl butylcarbamate (IPBC)]: 34.8 ± 2.7% and 51.3 ± 1.6%.
The corresponding values for `CC(C)(C#N)c1cc(Cn2cncn2)cc(C(C)(C)C#N)c1` [Anastrozole] + CCCCNC(=O)OCC#CI [3-iodo-2-propynyl butylcarbamate (IPBC)] are 105 ± 3.8% and 98.9 ± 2.2%.
With `CN(C)c1ccc(O)c2c1C[C@H]1C[C@H]3[C@H](N(C)C)C(O)=C(C(N)=O)C(=O)[C@@]3(O)C(O)=C1C2=O` [Minocycline hydrochloride] + CCCCNC(=O)OCC#CI [3-iodo-2-propynyl butylcarbamate (IPBC)], the growth yield is 58.1 ± 2.2% (40 h) and 84.6 ± 4.7% (72 h).
`COc1ccc(OC)c(C(O)C(C)N)c1` (centres undefined) [Methoxamine hydrochloride] + CCCCNC(=O)OCC#CI [3-iodo-2-propynyl butylcarbamate (IPBC)]: the growth yield worked out at 87.4 ± 7.3% (40 h) and 92.4 ± 5.3% (72 h).
The matching figures for `COc1ccc(C(=O)N2CCCC2=O)cc1` [Aniracetam] + CCCCNC(=O)OCC#CI [3-iodo-2-propynyl butylcarbamate (IPBC)]: 83.7 ± 4.3% and 87.3 ± 3.1%.
On to `O=C1Nc2ccc(Cl)cc2[C@@](C#CC2CC2)(C(F)(F)F)O1` [Efavirenz] + CCCCNC(=O)OCC#CI [3-iodo-2-propynyl butylcarbamate (IPBC)], for which the growth yield is 39.4 ± 2.9% (40 h) and 73.1 ± 8.1% (72 h).
On to `C/C(=C\C(=O)OCCCCCCCCC(=O)O)C[C@@H]1OC[C@H](C[C@@H]2O[C@H]2[C@@H](C)[C@H](C)O)[C@@H](O)[C@H]1O` [Mupirocin] + CCCCNC(=O)OCC#CI [3-iodo-2-propynyl butylcarbamate (IPBC)], for which the growth yield came to 6.51 ± 1.4% (40 h) and 43.4 ± 5.7% (72 h).
Take `O=C1CCc2ccc(OCCCCN3CCN(c4cccc(Cl)c4Cl)CC3)cc2N1` [Aripiprazole] + CCCCNC(=O)OCC#CI [3-iodo-2-propynyl butylcarbamate (IPBC)]: the growth yield is, setting by setting: (40 h) 81.8 ± 2.1%; (72 h) 94.2 ± 1.5%.
With `NS(=O)(=O)c1cc(C(=O)O)cc(N2CCCC2)c1Oc1ccccc1` [Piretanide] + CCCCNC(=O)OCC#CI [3-iodo-2-propynyl butylcarbamate (IPBC)], the growth yield is 98.3 ± 13% (40 h) and 101 ± 6.5% (72 h).
With `CC(=O)Oc1ccc(C(c2ccc(OC(C)=O)cc2)c2ccccn2)cc1` [Bisacodyl] + CCCCNC(=O)OCC#CI [3-iodo-2-propynyl butylcarbamate (IPBC)], the growth yield (40 h) stood at 76.2 ± 2.2% and the growth yield (72 h) amounted to 86.8 ± 2.1%.
Regarding `CC[C@H]1OC(=O)[C@H](C)[C@@H](O[C@H]2C[C@@](C)(OC)[C@@H](O)[C@H](C)O2)[C@H](C)[C@@H](O[C@@H]2O[C@H](C)C[C@H](N(C)C)[C@H]2O)[C@](C)(O)C[C@@H](C)[C@@H]2N[C@@H](COCCOC)O[C@H]([C@H]2C)[C@]1(C)O` [Dirithromycin] + CCCCNC(=O)OCC#CI [3-iodo-2-propynyl butylcarbamate (IPBC)], the growth yield reads like this: (40 h) 89 ± 9.5%; (72 h) 94.9 ± 6.4%.
Regarding `N=C(N)NS(=O)(=O)c1ccc(N)cc1` [Sulfaguanidine] + CCCCNC(=O)OCC#CI [3-iodo-2-propynyl butylcarbamate (IPBC)], the growth yield is, setting by setting: (40 h) 89.6 ± 2.5%; (72 h) 92.4 ± 2.6%.
As to `Cc1cccc(C)c1OCC(=O)N[C@@H](Cc1ccccc1)[C@@H](O)C[C@H](Cc1ccccc1)NC(=O)[C@H](C(C)C)N1CCCNC1=O` [Lopinavir] + CCCCNC(=O)OCC#CI [3-iodo-2-propynyl butylcarbamate (IPBC)], the growth yield came to 108 ± 5.4% (40 h) and 111 ± 5.1% (72 h).
For the compound `O=C(NCC(O)CO)c1c(I)c(C(=O)NCC(O)CO)c(I)c(N(CCO)C(=O)CO)c1I` (centres undefined) [Ioversol] + CCCCNC(=O)OCC#CI [3-iodo-2-propynyl butylcarbamate (IPBC)], the growth yield came out at 103 ± 18% (40 h) and 98 ± 13% (72 h).
On to `C#C[C@]1(O)CC[C@H]2[C@@H]3CCC4=CC(=O)CC[C@@H]4[C@H]3CC[C@@]21C` [Norethindrone] + CCCCNC(=O)OCC#CI [3-iodo-2-propynyl butylcarbamate (IPBC)], for which the growth yield reads like this: (40 h) 55.1 ± 1.4%; (72 h) 83.06 ± 0.63%.
In the case of `OCCN(CCO)c1nc(N2CCCCC2)c2nc(N(CCO)CCO)nc(N3CCCCC3)c2n1` [Dipyridamole] + CCCCNC(=O)OCC#CI [3-iodo-2-propynyl butylcarbamate (IPBC)], the growth yield runs as follows: (40 h) 44.5 ± 1.6%; (72 h) 57.37 ± 0.52%.
On to `CN[C@H](CC(C)C)C(=O)N[C@H]1C(=O)N[C@@H](CC(N)=O)C(=O)N[C@H]2C(=O)N[C@H]3C(=O)N[C@H](C(=O)N[C@H](C(=O)O)c4cc(O)cc(O)c4-c4cc3ccc4O)[C@H](O)c3ccc(c(Cl)c3)Oc3cc2cc(c3O[C@@H]2O[C@H](CO)[C@@H](O)[C@H](O)[C@H]2O[C@H]2C[C@](C)(N)[C@H](O)[C@H](C)O2)Oc2ccc(cc2Cl)[C@H]1O` [Vancomycin hydrochloride] + CCCCNC(=O)OCC#CI [3-iodo-2-propynyl butylcarbamate (IPBC)], for which the growth yield (40 h) is 84.2 ± 0.95% and the growth yield (72 h) was 98.27 ± 0.52%.
With `Cc1cccc(N(C)C(=S)Oc2ccc3ccccc3c2)c1` [Tolnaftate] + CCCCNC(=O)OCC#CI [3-iodo-2-propynyl butylcarbamate (IPBC)], the growth yield was 0% (40 h) and 35.9 ± 0.84% (72 h).
As to `CC(C)(C)C(=O)OCOC(=O)[C@@H]1N2C(=O)[C@@H](NC(=O)[C@H](N)c3ccccc3)[C@H]2SC1(C)C` [Pivampicillin] + CCCCNC(=O)OCC#CI [3-iodo-2-propynyl butylcarbamate (IPBC)], the growth yield is 125 ± 1.3% (40 h) and 119.9 ± 0.73% (72 h).
With `CCCCCOC(=O)Nc1nc(=O)n([C@@H]2O[C@H](C)[C@@H](O)[C@H]2O)cc1F` [Capecitabine] + CCCCNC(=O)OCC#CI [3-iodo-2-propynyl butylcarbamate (IPBC)], the growth yield by setting is: (40 h) 99.28 ± 0.48%; (72 h) 98.58 ± 0.84%.
The corresponding values for `CN(C)/N=N/c1[nH]cnc1C(N)=O` [Dacarbazine] + CCCCNC(=O)OCC#CI [3-iodo-2-propynyl butylcarbamate (IPBC)] are 86.25 ± 0.48% and 93.03 ± 0.52%.
